Columns and labels:
Assay in all cases: relative growth (AUC of 72 h growth curve relative to DMSO control, dAUC) (ratio); higher = more growth (less inhibition), active = hit call of the paper
Settings in all cases: 20 µM;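 active = growth AUC significantly below the DMSO wells by Dunnett test; inactive = the rest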
[1] = system: Community 7
Method in brief: (§1)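 For relative growth (dAUC), the spline-integrated area under the growth curve was divided by the mean of the DMSO controls. Results were averaged over three biological replicates. Each replicate used a 1:100 dilution, into 96-well plates holding each chemical at 20 µM (1% DMSO), of isolates from Icelandic stream sediments and Silwood Park soil or whole sediment communities that had been grown to carrying capacity in Luria–Bertani medium. Plates were shaken briefly before each hourly A600 reading over 72 h.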

[2] = system: Community 8
Method in brief: as §1

[3] = system: Community 9
Method in brief: as §1

[4] = system: Flavobacterium 1 (Flavobacterium glaciei)
Method in brief: as §1

[5] = system: Flavobacterium 2 (Flavobacterium succinicans)
Method in brief: as §1

[6] = system: Hymenobacter 1 (Hymenobacter glaciei)
Method in brief: as §1

[7] = system: Microbacterium 1 (Microbacterium arborescens)
Method in brief: as §1

[8] = system: Neobacillus 1 (Neobacillus soli)
Method in brief: as §1

[9] = system: Oryzobacter 1 (Oryzobacter terrae)
Method in brief: as §1

[10] = system: Paenibacillus 1 (Paenibacillus castaneae)
Method in brief: as §1

[11] = system: Prolinoborus 1 (Prolinoborus fasciculus)
Method in brief: as §1

[12] = system: Pseudomonas 1 (Pseudomonas baetica)
Method in brief: as §1

[13] = system: Pseudomonas 2 (Pseudomonas vancouverensis)
Method in brief: as §1

[14] = system: Pseudomonas 3 (Pseudomonas mandelii)
Method in brief: as §1

[15] = system: Pseudomonas 4 (Pseudomonas peli)
Method in brief: as §1

[16] = system: Pseudomonas 5 (Pseudomonas baetica)
Method in brief: as §1

[17] = system: Pseudomonas 6 (Pseudomonas sp.)
Method in brief: as §1

[18] = system: Rhizobium 1 (Rhizobium herbae)
Method in brief: as §1

[19] = system: Serratia 1 (Serratia sp. 2015-2462-01)
Method in brief: as §1

[20] = system: Sphingomonas 2 (Sphingomonas sp.)
Method in brief: as §1

Measured: relative growth

CCC(C)(C)C(=O)OC1=C(c2ccc(Cl)cc2Cl)C(=O)OC12CCCCC2
inactive: [1] 1.13 | [2] 0.972 | [3] 1.05 | [4] 0.794 | [5] 1.02 | [6] 1.01 | [7] 0.978 | [8] 1 | [9] 1.03 | [10] 0.964 | [11] 0.952 | [12] 1.07 | [13] 0.983 | [14] 1.04 | [15] 1 | [16] 1.02 | [17] 1.06 | [18] 0.97 | [19] 0.978 | [20] 1

CC1(C)C(C=C(Cl)Cl)C1C(=O)OC(C#N)c1ccc(F)c(Oc2ccccc2)c1 (stereo not given)
inactive: [1] 0.868 | [2] 1.06 | [3] 0.995 | [4] 1.02 | [5] 0.998 | [6] 1.03 | [7] 1.04 | [8] 0.981 | [9] 1.14 | [10] 0.826 | [11] 1.04 | [12] 1.22 | [13] 1.02 | [14] 1.02 | [15] 0.964 | [16] 1.03 | [17] 1.03 | [18] 1.06 | [19] 0.994 | [20] 1.03

N#Cc1c[nH]cc1-c1cccc2c1OC(F)(F)O2
inactive: [1] 1.12 | [2] 1.02 | [3] 0.914 | [4] 0.83 | [5] 0.856 | [6] 0.958 | [7] 1.01 | [8] 0.915 | [9] 1.14 | [10] 0.904 | [11] 0.978 | [12] 0.952 | [13] 1 | [14] 1.03 | [15] 0.945 | [16] 0.971 | [17] 1.04 | [18] 0.932 | [19] 0.942 | [20] 0.957

Cc1cc(C(F)(C(F)(F)F)C(F)(F)F)ccc1NC(=O)c1cccc(I)c1C(=O)NC(C)(C)CS(C)(=O)=O
inactive: [1] 1.15 | [2] 1.07 | [3] 0.75 | [4] 0.818 | [5] 1.2 | [6] 0.857 | [7] 0.925 | [8] 1.09 | [9] 0.97 | [10] 1.02 | [11] 0.933 | [12] 0.728 | [14] 0.883 | [15] 1.13 | [16] 0.92 | [17] 0.776 | [18] 0.937
1.19: [19]
active: [13] 0.842 | [20] 0.654

Cc1cccc2sc3nncn3c12
inactive: [1] 1.05 | [2] 1.01 | [3] 0.899 | [4] 1.01 | [5] 0.95 | [6] 0.996 | [7] 1.05 | [8] 0.969 | [9] 1.05 | [10] 0.943 | [11] 1.01 | [12] 1.18 | [13] 0.997 | [14] 1.03 | [15] 0.947 | [16] 1.04 | [17] 1.1 | [18] 0.846 | [19] 0.947 | [20] 0.944

CCC(=O)Nc1ccc(Cl)c(Cl)c1
inactive: [1] 0.951 | [2] 1.06 | [3] 1.03 | [4] 1.02 | [5] 0.965 | [6] 0.981 | [7] 1.02 | [8] 0.962 | [9] 1.02 | [10] 0.968 | [11] 0.951 | [12] 1.04 | [13] 0.975 | [14] 0.984 | [15] 0.928 | [16] 1.01 | [17] 1.02 | [18] 0.817 | [19] 0.906 | [20] 0.927

N#Cc1c(Cl)c(Cl)c(Cl)c(C#N)c1Cl
inactive: [1] 0.891 | [2] 1.02 | [3] 0.784 | [7] 1.06 | [8] 0.966 | [11] 1.04 | [12] 0.975 | [13] 0.972 | [14] 0.967 | [15] 1 | [16] 1.01 | [17] 1.1 | [19] 0.92
active: [4] 0.681 | [5] 0.543 | [6] 0.352 | [9] 0.632 | [10] 0.0717 | [18] 0.17 | [20] 0.0279

O=C(NCCc1ncc(C(F)(F)F)cc1Cl)c1ccccc1C(F)(F)F
inactive: [1] 0.935 | [2] 0.961 | [3] 1.05 | [4] 0.987 | [5] 0.962 | [6] 0.995 | [7] 1.02 | [8] 0.981 | [9] 1.11 | [10] 0.935 | [11] 0.967 | [12] 1.08 | [13] 0.981 | [14] 1.07 | [15] 0.964 | [16] 0.99 | [17] 1.05 | [18] 0.94 | [19] 0.971 | [20] 1.02

Oc1ccccc1-c1ccccc1
inactive: [1] 1.12 | [2] 0.988 | [3] 0.974 | [4] 0.75 | [5] 0.946 | [6] 0.951 | [7] 1.04 | [8] 0.9 | [9] 1.12 | [10] 0.888 | [11] 0.977 | [12] 1.03 | [13] 0.98 | [14] 1.01 | [15] 0.935 | [16] 1.05 | [17] 1.14 | [18] 0.989 | [19] 0.959 | [20] 0.969

CC(C)N1C(=O)c2ccccc2NS1(=O)=O
inactive: [1] 1.02 | [2] 0.996 | [3] 1.01 | [4] 1.09 | [5] 1.02 | [6] 1.09 | [7] 0.977 | [8] 1.04 | [9] 1.02 | [10] 0.96 | [11] 1.01 | [12] 1.16 | [13] 1.03 | [14] 1.02 | [15] 0.975 | [16] 1.01 | [17] 1.03 | [18] 1.04 | [19] 0.991 | [20] 1.01

CC[C@H](C)C1O[C@]2(C=C[C@@H]1C)C[C@@H]1C[C@@H](C/C=C(\C)[C@@H](O[C@H]3C[C@H](OC)[C@@H](O[C@H]4C[C@H](OC)[C@H](NC)[C@H](C)O4)[C@H](C)O3)[C@@H](C)/C=C/C=C3\CO[C@@H]4[C@H](O)C(C)=C[C@@H](C(=O)O1)[C@]34O)O2 (stereo not given in full)
inactive: [1] 0.976 | [2] 0.952 | [5] 0.832 | [7] 1.04 | [8] 0.894 | [12] 0.957 | [13] 0.971 | [14] 1.08 | [15] 0.98 | [17] 1.19 | [18] 0.8
1.16: [16] | [19]
active: [3] 0.404 | [4] 0.0154 | [6] 0.356 | [9] 0.00218 | [10] 0.0061 | [11] 0.605 | [20] 0.373

COP(=O)(OC)OC=C(Cl)Cl
inactive: [1] 1.09 | [2] 0.997 | [3] 0.964 | [4] 1.01 | [5] 0.965 | [6] 0.909 | [7] 0.975 | [8] 0.893 | [9] 0.94 | [10] 0.984 | [11] 0.895 | [12] 1.08 | [13] 0.963 | [14] 1.04 | [15] 0.963 | [16] 1.01 | [17] 0.982 | [18] 1.01 | [19] 0.96 | [20] 0.823

CC(C)(C)c1ccc(CSc2cnn(C(C)(C)C)c(=O)c2Cl)cc1
inactive: [1] 1.12 | [2] 1.03 | [3] 0.994 | [4] 0.923 | [5] 1 | [6] 1.01 | [7] 1.08 | [8] 0.915 | [9] 1.04 | [10] 0.971 | [11] 0.998 | [12] 1 | [13] 1.01 | [14] 1.02 | [15] 1.02 | [16] 1.01 | [17] 1.13 | [18] 1.04 | [19] 1.06 | [20] 0.802

CCOCn1c(-c2ccc(Cl)cc2)c(C#N)c(Br)c1C(F)(F)F
inactive: [1] 1.06 | [2] 1.05 | [3] 1.03 | [4] 1.03 | [5] 0.988 | [6] 0.993 | [7] 0.996 | [8] 0.979 | [9] 1 | [10] 0.978 | [11] 1.01 | [12] 1.05 | [13] 1 | [14] 1.04 | [15] 1.02 | [16] 0.998 | [17] 1.11 | [18] 1.07 | [19] 1.01 | [20] 0.848

CC(Oc1ccc(Oc2ncc(C(F)(F)F)cc2Cl)cc1)C(=O)O (stereo not given)
inactive: [1] 0.985 | [2] 1.04 | [3] 1.01 | [4] 0.929 | [5] 0.972 | [6] 1.05 | [7] 0.984 | [8] 0.973 | [9] 1.13 | [10] 0.966 | [11] 0.983 | [12] 1.1 | [13] 1.04 | [14] 1.05 | [15] 1 | [16] 1.03 | [17] 1.17 | [18] 1.11 | [19] 0.972 | [20] 1.08

COCC(=O)N(c1c(C)cccc1C)[C@H](C)C(=O)OC
inactive: [1] 0.993 | [2] 1.06 | [3] 1.1 | [4] 1.05 | [5] 1.02 | [6] 1.08 | [7] 1.03 | [8] 1.01 | [9] 0.955 | [10] 1.05 | [11] 0.988 | [12] 0.997 | [13] 0.974 | [14] 1.09 | [15] 1.03 | [16] 1.01 | [17] 1.01 | [18] 1.13 | [19] 0.965 | [20] 1.02
